Compound activity: PubChem, National Center for Advancing Translational Sciences (NCATS)
DT40 TDP1 CPT – growth inhibition of DT40 Tdp1-/-;hTDP1 cells with camptothecin (screen for TDP1 inhibitors); chicken DT40 Tdp1-/-;hTDP1 cells + 20 nM CPT, ATP luminescence, 48 h; Potency, µM (highest dose often 46.2 µM), inactives show at the highest dose activity change, negative = growth inhibition, most hits filed as inhibitors; actives 12% (n = 420,000); further: on the % scale 0 is the no-effect control and ±100 the full control effect; nearly all actives have a fitted effect of over 55% in size
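Chicken DT40 Tdp1-/- cells complemented with human TDP1, 400 cells/well, exposed to compounds plus 20 nM camptothecin for at least 48 h at 37 C; viability read as ATP content by CellTiter-Glo luminescence.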
ClpP mod – qHTS Assay for Activators of ClpP; Potency, µM (series often up to 57.5 µM), without a hit: top-dose activity change, negative = active; actives 1.9% (n = 340,000); AID 651965, 2013; ATP-dependent Clp protease proteolytic subunit (Bacillus subtilis (strain 168)), P80244; purified B. subtilis ClpP, FRET peptide cleavage, 20 min; active means well fitted falling curve with a large enough effect; inconclusive means small, poorly fitted or top-dose-only effect; inactive means no such curve, though single readings can be large or run the other way; further: the source files actives as falling curves though it sought activators and does not explain the sign; nearly all actives have a fitted effect of over 65% in size
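Purified B. subtilis ClpP, 10 microg/mL final in Tris/HCl pH8 with KCl, BSA, glycerol and Tween-20, cleaved an Abz/nitrotyrosine-quenched decapeptide. Fluorescence (ex 320, em 430) was read at 0 and 20 min at room temperature. Delta was normalized to 5.8 microM ADEP and DMSO/no-enzyme controls.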
TDP1 inh – blocks human tyrosyl-DNA phosphodiesterase 1; Q9NUW8; recombinant TDP1, AlphaScreen DNA substrate cleavage; Potency, µM (top dose mostly 130 µM), for the others: at the highest dose activity change, negative = inhibition, actives largely listed as inhibitors; actives 0.28% (n = 350,000); AID 485290; further: on the % scale 0 is the no-effect control and ±100 the full control effect; nearly all actives have a fitted effect of over 40% in size
Target sequence (Q9NUW8 whole entry, looked up): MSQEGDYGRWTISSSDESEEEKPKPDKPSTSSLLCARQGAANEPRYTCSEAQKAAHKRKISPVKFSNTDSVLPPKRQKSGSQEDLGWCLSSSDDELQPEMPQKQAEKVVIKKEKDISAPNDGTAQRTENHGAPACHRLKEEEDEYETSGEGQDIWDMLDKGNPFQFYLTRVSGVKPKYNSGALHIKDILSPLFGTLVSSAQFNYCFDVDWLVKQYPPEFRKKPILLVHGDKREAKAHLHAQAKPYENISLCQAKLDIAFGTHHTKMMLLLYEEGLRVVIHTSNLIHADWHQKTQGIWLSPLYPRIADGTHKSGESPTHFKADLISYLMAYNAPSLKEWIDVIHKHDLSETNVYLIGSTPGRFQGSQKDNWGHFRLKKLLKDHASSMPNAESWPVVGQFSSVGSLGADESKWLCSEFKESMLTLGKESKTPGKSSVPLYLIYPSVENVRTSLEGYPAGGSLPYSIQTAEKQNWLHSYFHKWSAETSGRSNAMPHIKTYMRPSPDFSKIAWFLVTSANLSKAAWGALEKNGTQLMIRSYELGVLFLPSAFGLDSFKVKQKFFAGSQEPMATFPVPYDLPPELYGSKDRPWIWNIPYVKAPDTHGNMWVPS
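Here, a 5' biotin and 3' phosphotyrosine-FITC DNA oligonucleotide reports Tdp1 activity: intact substrate bridges AlphaScreen beads, while cleavage leaves a 3' phosphate and drops signal. All incubations at room temperature.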
TDP1 cell noCPT – qHTS for Inhibitors of human tyrosyl-DNA phosphodiesterase 1 (TDP1): qHTS in cells in absence of CPT. Potency, µM (top dose mostly 46.2 µM), for the others: top-dose activity change, negative = growth inhibition, most hits filed as inhibitors. actives 15% (n = 420,000). AID 686978, 2013. DT40 Tdp1-/- hTDP1 cells, no CPT, ATP luminescence, 48 h; further: on the % scale 0 is the no-effect control and ±100 the full control effect; nearly all actives have a fitted effect of over 55% in size
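Readout: luminescence from CellTiter-Glo after 30 min in the dark at RT. Cells: DT40 Tdp1-/- with stable hTDP1, 400/well. Exposure: compounds alone, ≥48 hr, 37 °C.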
An asterisk follows results filed as active; ? = inconclusive; . = no result given; ! = not active in a repeat; [ ] = remark or other dose. Most compounds without a hit are left out; they make up all but 17% or so of the library. Unless noted, the call rests on the fitted dose curve; in most records, active means well fitted curve in the direction sought with a large enough effect; inconclusive means small, poorly fitted or top-dose-only effect, or another doubt; inactive means no such curve, though single readings can be large; an effect the other way counts as inactive or inconclusive. Potency means the concentration at half of the fitted maximal effect.

SMILES	DT40 TDP1 CPT	ClpP mod	TDP1 inh	TDP1 cell noCPT
C#CCn1c(S(=O)(=O)Cc2ccc(C)cc2)nc(-c2ccccc2)c1-c1ccccc1	?	-12%	6%	?
CC1(C(=O)Nc2ccccc2Cc2ccccc2)CCN1CCc1ccccc1 (centres undefined)	?	1%	.	?
CCOc1[nH]n(-c2ccccc2)c(=O)c1C=Nc1ccc(C)cc1	?	1%	5%	-18%
COc1ccc(-c2noc(C3CCCN(C(=O)c4cccs4)C3)n2)cc1 (centres undefined)	?	0%	0%	?
Cc1ccc(-c2nnc(N3CCCCC3)c3ccccc23)cc1	?	1%	.	23µM*
COc1cccc(/C=N/Nc2nn3cnnc3c3ccccc23)c1	13µM*	-2%	-5%	21µM*
CC12CN3CC(c4ccccc4)(CN(C1)C3c1ccc(Cl)cc1)C2=O (centres undefined)	?	0%	-2%	?
CC1(C)CC(=O)C([N+](=O)[O-])=C(NCCCC(=O)O)C1	-2%	14µM*	0%	4%
CC(=O)Nc1ccc(S(=O)(=O)NC2(C(F)(F)F)NC(=O)N(CCc3ccc(F)cc3)C2=O)cc1 (centres undefined)	-11%	1%	2%	-10%
COc1ccc(CNC(=O)c2ccc3c(c2)nc2n3CCC(C)C2)c(OC)c1 (centres undefined)	2%	-4%	5%	?
CCOc1ccc(NC(=O)c2noc3c2CSc2ccccc2-3)cc1	-9%	-6%	9%	-25%
Cc1ccc(C(=O)c2c(C)oc3c2C(=O)C(=O)c2ccccc2-3)cc1	2.1µM*	1%	10%	2.6µM*
CC(=O)Oc1ccc2c(=O)c(Oc3ccccc3)coc2c1OC(C)=O	-20%	-1%	.	?
CC1CC1C(=O)Nc1nc(-c2ccccc2)cs1 (centres undefined)	5.2µM*	1%	9%	5.8µM*
CC1CCCCN1S(=O)(=O)c1ccc(C(=O)Nc2nnc(-c3ccco3)o2)cc1 (centres undefined)	15µM*	-1%	4%	26µM*
COc1ccc(C2C=C(c3ccccc3)Nc3nc(NC(=O)/C=C/c4ccccc4OC)nn32)cc1 (centres undefined)	5.8µM*	-18%	6%	2.6µM*
CCN(CC(=O)Nc1cc(Cl)ccc1C)C(=O)c1cc(S(=O)(=O)N2CCCCCC2)ccc1OC	?	-1%	5%	18µM*
Nc1ncnc2c1nc(-c1ccccc1)n2C1OC(CO)C(O)C1O (centres undefined)	0%	5%	.	-5%
Cc1cnn(-c2cc(Oc3ccccc3)ncn2)c1	-4%	-19%	-5%	5%
CCc1ccccc1NC(=O)Nc1cc(C(=O)NCc2cccc(F)c2)ccc1N1CCCC1	3.3µM*	-1%	1%	2.6µM*
O=C(NC1CCCCCCC1)C1c2ccccc2C(=O)N1Cc1cccs1 (centres undefined)	13µM*	-4%	0%	?
Oc1ccc(N=Nc2cccc(C(F)(F)F)c2)cc1C=Nc1ccc(N2CCOCC2)cc1	23µM*	2%	5%	18µM*
Cc1ccc(C(=O)Nc2ccc(S(=O)(=O)N3CCOCC3)cc2)cc1	-5%	.	3%	-38%
COc1cccc2[nH]c3c(N4CCC(C)CC4)ncnc3c12	26µM*	14µM*	8%	18µM*
COc1ccc(CNC(=O)CN2C(=O)CSc3ccc(S(=O)(=O)N4CCCCC4)cc32)cc1	-5%	1%	2%	-7%
SMILES	DT40 TDP1 CPT	ClpP mod	TDP1 inh	TDP1 cell noCPT
COc1cc(C(=O)Nc2nc3c(s2)Cc2c(Br)ccc(OC)c2-3)cc(OC)c1OC	15µM*	-3%	3%	15µM*
CCOC(=O)c1ccc(NC(=O)CC2C(=O)N(c3ccccc3)C(=O)N2C2CCCCC2)cc1 (centres undefined)	26µM*	1%	4%	16µM*
CC(Nc1ccccc1N1CCCCC1)C(=O)N1CCc2ccccc21 (centres undefined)	?	-2%	7%	16µM*
C=CCOC(=O)N1CCC2CC1c1cc(-c3cccc(C)c3)ccc12 (centres undefined)	?	-4%	.	?
CCN(CC)CCC12CC(C)OC1=Nc1ccccc1NC2=O (centres undefined)	-11%	0%	.	-4%
COc1ccc(C2c3cc(OC)c(OC)cc3CC3C(=O)OCC32)cc1OC (centres undefined)	11%	.	.	2%
O=C(c1ccccc1NS(=O)(=O)c1ccc(F)cc1)N1CCCC1	-11%	0%	0%	-1%
COc1cccc(CN2CCC2(C)C(=O)Nc2cccc3cccnc23)c1OC (centres undefined)	16µM*	?	.	18µM*
COc1cc(OC)c(OC)cc1/C=N/N(C)c1ccccc1	-21%	?	13%	-25%
Cc1ccc(CN(Cc2ccco2)C(=O)c2ccco2)cc1	?	0%	7%	-14%
Cc1nc2c(N)nn(C)c2nc1C	4%	-3%	.	-3%
C=C(C)C(=O)Nc1cccc(C2=NOC3(C2)C[C@H](C(N)=O)N(C(=O)COc2ccc(Cl)cc2)C3)c1 (some centres undefined)	-1%	-1%	11µM*	-7%
CCOc1ccc(CCNC(=O)COC(=O)c2nc(Cl)ccc2Cl)cc1OCC	-11%	-2%	0%	-17%
Cc1ccc(NC2CCCN(C(=O)c3cc4ncccn4n3)C2)cc1C (centres undefined)	4%	0%	4%	15%
Cc1ccc(OCc2ccc(C(=O)NNC(=S)NCC3CCCO3)o2)c([N+](=O)[O-])c1 (centres undefined)	-30%	-2%	2%	3%
CCOC(=O)c1c(NC(=O)COC(=O)/C=C/c2ccccc2)sc(C(=O)NC)c1C	1%	-21%	1%	-9%
Cc1cc2nc(CSc3ccccc3)cc(=O)n2[nH]1	-10%	.	8%	-21%
Cn1ccnc1SCC(=O)N(C1CCCCC1)C1CCCCC1	?	0%	10%	15µM*
NNC(=O)c1cccn(Cc2cccc(C(F)(F)F)c2)c1=O	15µM*	-19%	.	?
CC(C)(C)OC(=O)N1CCC(c2c(C(=O)N3CCN(c4ccc(Cl)cc4)CC3)cnn2-c2ccc(F)cc2F)CC1	?	1%	3%	16µM*
CN(c1ccccc1)S(=O)(=O)c1ccc(Cl)c(C(=O)NCC(c2ccco2)N2CCCC2)c1 (centres undefined)	13µM*	-2%	1%	13µM*
CCc1nc(N2CCN(C(=O)CCl)CC2)c2c3c(sc2n1)CC(C)CC3 (centres undefined)	3.3µM*	.	6%	6.5µM*
CCn1cc(C(=O)NCc2ccccc2)c(=O)c2cc(S(=O)(=O)N3CCc4ccccc4C3)ccc21	?	-12%	2%	?
O=C(Nc1ccc2c(c1)CCCN2C(=O)c1cccs1)c1ccccc1C(F)(F)F	?	1%	1%	23µM*
